Consider 8 compounds from PubChem BioAssay (Tox21).

Assay [1] can be described thus: Nuclear factor erythroid 2-related factor 2/antioxidant responsive element (Nrf2/ARE) small molecule agonists: luciferase reporter gene qHTS assay in human keratinocytes (AID 1919969). Note: nearly all actives have a fitted effect of over 35% in size. Note: potency is the fitted concentration of half-maximal effect. In general terms: Reporter assays use an easily measured gene product as a stand-in for the process of interest.
For assay [2], the target named is Gonadotropin-releasing hormone receptor (Homo sapiens) (UniProt P30968). Kind of assay: Human gonadotropin-releasing hormone receptor (GnRHR) small molecule agonists, calcium flux assay in GnRHR-HEK293 cells (AID 1920063). Note: nearly all actives have a fitted effect of over 35% in size. The gist of the method:
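Fluorescence kinetics (480 nm excitation, 540 nm emission; 3 min, 1 s steps) report calcium mobilisation in human GnRHR-HEK293 cells in agonist mode. Dye incubation: 1 h, 37 C.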

Assay [3] addresses KiSS-1 receptor (Homo sapiens) (UniProt Q969F8). The assay can be described thus: Human kisspeptin (KISS1R) small molecule agonists, calcium flux assay in KISS1R-HEK293 cells (AID 1920064; active = well fitted activation curve with a large enough effect in the repeat runs). A digest of the protocol:
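Measures KISS1R agonism through calcium-sensitive dye fluorescence in stably transfected HEK293 cells, read for 3 min after pin-tool compound delivery; 15-point titrations in triplicate.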

Assay [4] is described as follows: G protein-coupled receptor (GPCR) small molecule agonists, calcium flux assay: HEK293 wild type cell line counter screen (AID 1920065). A digest of the protocol:
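Readout: fluorescence at 480 nm excitation/540 nm emission, sampled at 1 s intervals for 3 min. Cells had been cultured 18 h, then dye-loaded 1 h at 37 C before compound or ATP addition.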

Assay [5] in a line: p53 small molecule agonists, cell-based qHTS assay with rat liver microsomes (AID 1963578). Note: potency is the fitted concentration of half-maximal effect. The gist of the method: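 Each plate received p53RE-bla cells, then compound, then rat liver microsomes and NADPH (both 0.5 mg/mL final). Plates were held 16 h at 37 C, and beta-lactamase activity was detected with LiveBLAzer over 2 h.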
Assay [6] can be described thus: p53 small molecule agonists, cell-based qHTS assay with human liver microsomes: qHTS cell viability counter screen (AID 1963579). Note: nearly all actives have a fitted effect of over 45% in size. Note: potency is the fitted concentration of half-maximal effect. A digest of the protocol: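 Tox21 library compounds, delivered from DMSO stocks, were tested on p53RE-bla cells together with 0.5 mg/mL human liver microsomes and 0.5 mg/mL NADPH (final) over 16 h at 37 C; CellTiter-Glo luminescence served as the cytotoxicity measure.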
A general note: Quantitative high-throughput screening tests each substance at several concentrations.

In assay [7] the target is 5-hydroxytryptamine receptor 2A (Homo sapiens) (UniProt P28223). Kind of assay: 5-hydroxytryptamine receptor 2A (HTR2A) small molecule agonists, cell-based qHTS assay (AID 1963587). Note: nearly all actives have a fitted effect of over 30% in size. The gist of the method: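 Kinetic calcium-flux fluorescence (2 min, 1 sec intervals) after compound addition in agonist mode. HTR2A-CHO cells were cultured 18 h, then dye-loaded 1 h at 37 C.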
5-hydroxytryptamine receptor 2A (Homo sapiens), sequence (P28223 whole entry, looked up): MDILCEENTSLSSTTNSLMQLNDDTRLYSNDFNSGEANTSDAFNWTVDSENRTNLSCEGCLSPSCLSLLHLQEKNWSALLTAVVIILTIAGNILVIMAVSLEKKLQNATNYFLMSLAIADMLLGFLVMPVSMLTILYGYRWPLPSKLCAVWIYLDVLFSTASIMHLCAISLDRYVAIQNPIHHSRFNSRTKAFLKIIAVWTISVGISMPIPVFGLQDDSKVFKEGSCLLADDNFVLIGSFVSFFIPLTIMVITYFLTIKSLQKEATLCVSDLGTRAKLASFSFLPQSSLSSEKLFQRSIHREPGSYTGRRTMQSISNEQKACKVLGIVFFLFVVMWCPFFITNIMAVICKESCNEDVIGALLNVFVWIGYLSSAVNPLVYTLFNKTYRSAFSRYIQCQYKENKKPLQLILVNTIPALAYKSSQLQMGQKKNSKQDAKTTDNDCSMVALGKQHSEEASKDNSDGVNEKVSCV

The target in assay [8] is Muscarinic acetylcholine receptor M1 (Homo sapiens) (UniProt P11229). Kind of assay: Cholinergic receptor muscarinic 1 (CHRM1) small molecule antagonists, cell-based qHTS assay (AID 1963588). Note: nearly all actives have a fitted effect of over 40% in size. Note: potency is the fitted concentration of half-maximal effect. The gist of the method:
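CHRM1-CHO calcium-flux assay, antagonist mode. Cells were seeded 18 h, dye-loaded 1 h at 37 C and given compound for 5 min at RT, then acetylcholine was added at 50nM. FDSS fluorescence was read 3 min; 15 concentrations, three runs.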

The target is the same in assay [9]. The assay can be described thus: Cholinergic receptor muscarinic 1 (CHRM1) small molecule agonists, cell-based qHTS assay (AID 1963589). Note: nearly all actives have a fitted effect of over 35% in size. The gist of the method:
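Each compound was tested at 15 concentrations across three independent runs on dye-loaded CHO cells stably expressing human CHRM1, reading intracellular calcium fluorescence kinetically at 1 sec intervals.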

Assay [10] deals with Beta-2 adrenergic receptor (Homo sapiens) (UniProt P07550). Kind of assay: Adrenergic beta2 receptor (ADRB2) small molecule antagonists, cell-based qHTS assay (AID 1963592). Note: series mostly up to about 92 µM; nearly all actives have a fitted effect of over 50% in size. A digest of the protocol:
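Cells (CHO, stable ADRB2 overexpression) incubated 18-20hr at 37C; compounds added from DMSO; agonist mix (1nM isoproterenol, 100uM IBMX, 25uM Ro-20-1724) added; 0.5hr RT; d2-cAMP and anti-cAMP-cryptate added; 1hr RT; 665/615 nm read.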

Assay [11] shares this target. The assay can be described thus: Adrenergic beta2 receptor (ADRB2) small molecule agonists, cell-based qHTS assay (AID 1963593).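 Note: CHO cells stably overexpressing human ADRB2.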 The gist of the method:
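CHO cells stably over-expressing ADRB2 were plated overnight at 37C, then dosed with compounds plus a stimulation mix containing 100uM IBMX and 25uM Ro-20-1724 for 0.5hr at room temperature. cAMP was measured by HTRF competition, 1hr.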

The target in assay [12] is D(2) dopamine receptor (Homo sapiens) (UniProt P14416). The assay can be described thus: Dopamine D2 receptor (DRD2) small molecule antagonists, cell-based qHTS assay (AID 1963595; active = well fitted inhibition curve with a large enough effect in the signal ratio in the repeat runs, with a control signal flat; the % refers to the signal ratio; note: potency is the fitted concentration of half-maximal effect). The gist of the method:
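Antagonist mode in DRD2-HEK293 cells: after compound addition with 0.1 mM Ro20-1724, cells received quinpirole (12 nM) and NKH477 (200 nM) for 30 min at room temperature; HTRF cAMP read after 1 h detection.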

Assay [13] in a line: p53 small molecule agonists, cell-based qHTS assay with human liver microsomes (AID 1963577).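 Note: p53 response element beta-lactamase reporter cells with liver microsomes plus NADPH.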 The gist of the method:
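Metabolically competent format: test substances, human liver microsomes and NADPH (both 0.5 mg/mL final) incubated with p53RE-bla cells 16 h at 37 C. Beta-lactamase reporter signal then quantified by fluorescence.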

Assay [14] is described as follows: p53 small molecule agonists, cell-based qHTS assay with rat liver microsomes: qHTS cell viability counter screen (AID 1963580). Note: nearly all actives have a fitted effect of over 45% in size. Note: potency is the fitted concentration of half-maximal effect. A digest of the protocol:
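HCT-116 p53RE-bla, 4,000 cells/well, 5 h pre-incubation; cpd + rat liver microsomes 0.5 mg/mL + NADPH 0.5 mg/mL (final); 16 h, 37 C; CellTiter-Glo, 30 min RT; luminescence.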

Assay [15] is described as follows: p53 small molecule agonists, cell-based qHTS assay: qHTS cell viability counter screen (AID 1963581). Note: nearly all actives have a fitted effect of over 45% in size. Note: potency is the fitted concentration of half-maximal effect. A digest of the protocol:
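In the same plates used for the p53 bla reporter, HCT-116 cells given compounds for 16 h at 37 C received CellTiter-Glo; luminescence was recorded 30 min later at room temperature.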

Assay [16] has as its target D(2) dopamine receptor (Homo sapiens) (UniProt P14416). Kind of assay: Dopamine D2 receptor (DRD2) small molecule agonists, cell-based qHTS assay (AID 1963594). Note: nearly all actives have a fitted effect of over 35% in size. The gist of the method:
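cAMP accumulation in DRD2-HEK293 cells measured by HTRF after 1 h detection; compounds added 10 min before NKH477 (200nM […]) forskolin-analogue stimulation, 30 min at room temperature, with Ro20-1724 present at 0.1 mM final.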

Assay [17] can be described thus: p53 small molecule agonists, cell-based qHTS assay (AID 1963582; active = well fitted activation curve with a large enough effect in the signal ratio in the repeat runs, not every such curve was filed as active; the % refers to the signal ratio). The gist of the method:
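Compounds are pin-transferred in DMSO onto p53RE-bla cells and incubated 16 h at 37 C. The B/G FRET beta-lactamase substrate is then applied for 2 h at RT and fluorescence recorded.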

A short description of assay [18]: cAMP Responsive Elements (CRE) small molecule antagonists, cell-based qHTS assay (AID 1963591; active = well fitted inhibition curve with a large enough effect in the signal ratio in the repeat runs, not every such curve was filed as active; the % refers to the signal ratio). The gist of the method: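 Inhibition of NKH477-driven (0.25 uM final) CRE-beta-lactamase signal in HEK293T cells, 3 h compound exposure at 37 °C, detected by FRET substrate fluorescence.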
Assay [19] concerns the target 5-hydroxytryptamine receptor 2A (Homo sapiens) (UniProt P28223). Kind of assay: 5-hydroxytryptamine receptor 2A (HTR2A) small molecule antagonists, cell-based qHTS assay (AID 1963586). Note: nearly all actives have a fitted effect of over 45% in size. Note: potency is the fitted concentration of half-maximal effect. A digest of the protocol: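 Antagonist-mode intracellular calcium assay: DOI (4 nM) added after 5 min compound pre-incubation at room temperature to dye-loaded HTR2A-CHO cells. Fluorescence followed for 3 min, sampled every second.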

Assay [20] can be described thus: cAMP Responsive Elements (CRE) small molecule agonists, cell-based qHTS assay (AID 1963590). A digest of the protocol: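 Cell line: CRE-bla HEK 293T; medium DMEM/10% dialyzed FBS/0.1 mM NEAA/1 mM pyruvate/25 mM HEPES; 3 h compound exposure; beta-lactamase FRET readout after 2 h substrate loading at RT.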

“And” between values parts separate entries of the source, which are not always exact repeats. Identical values can stand only once. Results filed as inconclusive are left out. The source made the active and inactive calls. Unless noted, calls come from the whole dose curve.

D(2) dopamine receptor (Homo sapiens), sequence (P14416 whole entry, looked up): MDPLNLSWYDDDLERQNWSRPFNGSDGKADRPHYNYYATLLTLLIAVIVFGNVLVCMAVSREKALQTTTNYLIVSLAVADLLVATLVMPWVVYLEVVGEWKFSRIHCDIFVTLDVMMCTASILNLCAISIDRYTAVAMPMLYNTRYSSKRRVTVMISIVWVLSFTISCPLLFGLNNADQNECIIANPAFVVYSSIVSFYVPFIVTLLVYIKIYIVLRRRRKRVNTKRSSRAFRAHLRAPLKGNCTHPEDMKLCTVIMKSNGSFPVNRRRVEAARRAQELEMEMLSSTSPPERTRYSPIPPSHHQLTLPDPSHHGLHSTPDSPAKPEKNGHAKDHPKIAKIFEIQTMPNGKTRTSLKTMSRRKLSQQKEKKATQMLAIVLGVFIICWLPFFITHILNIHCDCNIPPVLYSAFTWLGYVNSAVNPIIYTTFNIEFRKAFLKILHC
Muscarinic acetylcholine receptor M1 (Homo sapiens), sequence (P11229 whole entry, looked up): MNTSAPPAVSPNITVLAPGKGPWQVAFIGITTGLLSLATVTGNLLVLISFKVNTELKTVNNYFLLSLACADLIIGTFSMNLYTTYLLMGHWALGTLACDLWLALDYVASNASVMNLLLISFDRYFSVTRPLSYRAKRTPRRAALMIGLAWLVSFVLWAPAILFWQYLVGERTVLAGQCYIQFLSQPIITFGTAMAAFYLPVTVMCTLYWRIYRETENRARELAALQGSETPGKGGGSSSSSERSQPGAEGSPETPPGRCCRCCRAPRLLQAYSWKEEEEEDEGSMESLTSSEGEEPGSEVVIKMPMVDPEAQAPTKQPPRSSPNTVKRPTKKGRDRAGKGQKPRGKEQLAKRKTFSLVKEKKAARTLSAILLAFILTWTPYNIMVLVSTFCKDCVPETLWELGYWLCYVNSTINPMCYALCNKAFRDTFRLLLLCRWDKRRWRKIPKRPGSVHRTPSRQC
Gonadotropin-releasing hormone receptor (Homo sapiens), sequence (P30968 whole entry, looked up): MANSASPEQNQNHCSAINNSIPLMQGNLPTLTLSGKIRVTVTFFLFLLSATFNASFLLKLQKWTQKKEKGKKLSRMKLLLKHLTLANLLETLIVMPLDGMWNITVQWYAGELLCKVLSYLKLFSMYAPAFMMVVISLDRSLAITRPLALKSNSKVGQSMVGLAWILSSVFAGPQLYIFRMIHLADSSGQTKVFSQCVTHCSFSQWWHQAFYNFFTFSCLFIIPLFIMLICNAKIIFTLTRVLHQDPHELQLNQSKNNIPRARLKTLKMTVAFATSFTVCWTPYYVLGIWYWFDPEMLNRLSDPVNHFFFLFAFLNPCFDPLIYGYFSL
Beta-2 adrenergic receptor (Homo sapiens), sequence (P07550 whole entry, looked up): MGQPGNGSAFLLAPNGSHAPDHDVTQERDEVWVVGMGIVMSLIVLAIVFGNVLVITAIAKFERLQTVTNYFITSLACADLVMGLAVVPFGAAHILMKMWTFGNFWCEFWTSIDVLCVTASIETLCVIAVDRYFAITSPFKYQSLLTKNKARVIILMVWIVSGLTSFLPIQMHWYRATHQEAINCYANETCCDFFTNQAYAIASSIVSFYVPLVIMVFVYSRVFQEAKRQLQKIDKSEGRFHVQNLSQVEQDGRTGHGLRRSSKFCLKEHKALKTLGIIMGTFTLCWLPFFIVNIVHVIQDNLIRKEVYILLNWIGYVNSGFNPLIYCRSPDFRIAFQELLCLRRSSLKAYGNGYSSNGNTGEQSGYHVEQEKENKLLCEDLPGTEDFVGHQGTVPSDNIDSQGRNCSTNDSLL
KiSS-1 receptor (Homo sapiens), sequence (Q969F8 whole entry, looked up): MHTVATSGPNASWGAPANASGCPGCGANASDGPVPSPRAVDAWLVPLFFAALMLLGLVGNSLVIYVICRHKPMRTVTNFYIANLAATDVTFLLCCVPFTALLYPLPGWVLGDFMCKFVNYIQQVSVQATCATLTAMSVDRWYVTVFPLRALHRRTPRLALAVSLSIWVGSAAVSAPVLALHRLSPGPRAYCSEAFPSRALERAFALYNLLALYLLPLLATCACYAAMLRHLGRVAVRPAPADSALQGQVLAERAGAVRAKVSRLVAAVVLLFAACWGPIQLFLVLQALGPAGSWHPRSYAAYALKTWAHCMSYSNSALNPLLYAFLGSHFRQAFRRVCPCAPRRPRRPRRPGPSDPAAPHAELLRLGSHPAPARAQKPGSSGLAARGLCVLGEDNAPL

On to `CCCCCCCCS(=O)C(C)Cc1ccc2c(c1)OCO2` (configuration not stated), for which the Potency result in [1], in [2], in assay [3], in assay [4], in [5] and in assay [6] was “inactive” throughout. Besides, the Potency entry in [7], in assay [8], in assay [9], in assay [10], in [11] and in assay [12] was “inactive” in each case.

Consider `C=C1CC[C@H](O)CC1=C/C=C1\CCC[C@]2(C)[C@@H]([C@H](C)/C=C/[C@H](C)C(C)C)CC[C@@H]12`, for which, in assay [1], the Potency was 21.5 µM (active) and 61.1 µM (active). Besides, the Potency result in assay [2], in assay [3], in assay [4], in [13], in assay [6] and in assay [14] was “inactive” each time. Moreover, the Potency result in assay [15], in assay [11], in [16] and in assay [12] was “inactive” in each case.

Consider `C=C[C@](C)(O)CC[C@@H]1[C@@]2(C)CCCC(C)(C)[C@@H]2CC[C@@]1(C)O`, for which the Potency result in assay [1], in [2], in [3], in [4], in assay [5] and in assay [17] was “inactive” each time. In addition, the Potency result in assay [7], in assay [9], in assay [18] and in assay [16] was “inactive” in each case. Moreover, the Potency is 32.4 µM (active) in assay [6], 45.8 µM (active) in assay [14] and 9.13 µM (active) in [15].

With `Cc1ccc2nc(-c3ccc(N)cc3)sc2c1S(=O)(=O)O`, the Potency in assay [1] is 10.7 µM (active); in assay [5] it was 17.9 µM (active). Besides, the Potency result in [2], in assay [3], in [4], in assay [14], in assay [15] and in assay [19] was “inactive” throughout. In addition, the Potency entry in [7], in assay [8], in [9], in [18], in [10] and in [11] was “inactive” throughout. Also, the Potency entry in [16] and in [12] was “inactive” each time.

On to `CNCc1ccc(NC(=O)c2c[nH]c3c2C(=O)CCC3)cc1`, for which the Potency entry in [1], in [2], in assay [3], in assay [4], in [5] and in assay [6] was “inactive” each time. The Potency result in assay [14], in [17], in assay [19], in assay [7], in assay [9] and in [20] was “inactive” in each case. The Potency result in assay [18], in [10] and in [12] was “inactive” each time.

On to `O=C1Cc2cc(CCN3CCN(c4nsc5ccccc45)CC3)c(Cl)cc2N1`, for which the Potency result in [1], in assay [2], in assay [3], in [4], in assay [5] and in [6] was “inactive” each time. For the same compound, the Potency result in assay [14], in assay [7], in assay [9], in assay [20], in assay [10] and in [16] was “inactive” throughout. The Potency in assay [8] was 5.16 µM (active).

As to `O=C1NC2CCCCN2C12CCN(CCCN1c3ccccc3CCc3ccc(Cl)cc31)CC2` (configuration not stated), the Potency result in [1], in [2], in [3], in assay [4], in [5] and in [6] was “inactive” throughout. In addition, the Potency entry in [14], in assay [15], in [7], in assay [9], in assay [11] and in assay [16] was “inactive” throughout. In addition, the figures for the Potency in assay [19], in assay [8] and in assay [12] were 0.0365 µM (active), 1.3 µM (active) and 0.335 µM (active), respectively.

`COC(=O)c1nc(Cl)c(Cl)nc1N`: in [1], the Potency is 5.96 µM (active). Besides, the Potency entry in [2], in [3], in assay [4], in assay [13], in [19] and in [7] was “inactive” each time. The Potency entry in assay [8], in assay [9], in assay [10], in [16] and in assay [12] was “inactive” in each case.
